A selection: hits, their analogues and other compounds. The true share with any hit is near 2%.
PfHsp40 rescue: compounds rescuing yeast from Plasmodium falciparum HSP40 toxicity | S. cerevisiae expressing PfHsp40, growth rescue, ATP luminescence | 340,000 compounds, 0.68% hits | growth rescue, % at 12.5 µM | AID 504582; in the data active means growth rescue above about 28%, passing the limit was not always enough; inconclusive means no clear call, values can overlap the other calls;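 further: yeast W303a lacking pdr1 and pdr3 grown in galactose medium; growth measured after three days at 30 °C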
PrP UTR inh: suppresses PrP 5' UTR mRNA reporter expression | cell-based PrP 5' UTR mRNA reporter, plate reader | inhibition, % (concentration not given with the values) | 340,000 compounds, 0.35% hits | AID 488862; in the data active means inhibition above about 52%
CCHFV vOTU inh: CCHFV vOTU protease inhibition; Pep-AMC fluorescence; inhibition, % at 11.5 µM; 370,000 compounds, 0.55% hits; AID 651958; in the data active means inhibition above about 30%
Y pestis TopoI: inhibitors of Yersinia pestis topoisomerase I; Y. pestis Topo-I cleavage product accumulation, plate reader; activity, % at 10 µM; 360,000 compounds, 0.064% hits; AID 504884; in the data active means activity above about 50%, passing the limit was not always enough; inconclusive means no clear call, values can overlap the other calls
BJeLR lethal: kills HRASV12-expressing BJeLR cells; BJeLR (HRASV12) viability, CellTiter-Glo ATP luminescence, 48 h; inhibition, % (concentration not given with the values); 300,000 compounds, 0.17% hits; in the data active means inhibition above about 50%; inconclusive means no clear call, values can overlap the other calls
PrPC TRFRET: reduces human prion protein on the cell surface. P04156. cell surface PrPC, TR-FRET read-out. inhibition, % at 13.8 µM. 370,000 compounds, 0.43% hits. AID 720596; in the data active means inhibition above about 24%
PrP UTR cherry: prion 5' UTR mRNA inhibition, cherry-pick retest. shares compounds with PrP UTR inh. cell-based prion protein 5' UTR reporter, plate reader. inhibition, % at 2.5 µM. 1,100 compounds, 48% hits; in the data active means inhibition above about 54%; inconclusive means no clear call, values can overlap the other calls
Hits are given with their value; . = inactive; ? = inconclusive; / = no result given.

SMILES	PfHsp40 rescue	PrP UTR inh	CCHFV vOTU inh	Y pestis TopoI	BJeLR lethal	PrPC TRFRET	PrP UTR cherry
COc1ccc(C2/C(=C(/O)c3ccc(Cl)cc3)C(=O)C(=O)N2CCN2CCOCC2)c(OC)c1 (stereo not drawn)	.	63	.	.	.	.	.
C=CCn1c(O)c(C=Nc2ccc(OC)cc2C)c(=O)[nH]c1=O	.	55	.	.	.	.	.
Cc1noc(C)c1COC(=O)Cc1ccc(Cl)cc1	.	.	.	.	.	.	/
C/C(=N\NC(=O)c1ccc(Cl)c(Cl)c1)c1ccccn1	.	.	.	.	.	.	/
Cc1ccccc1[N+](=O)[O-]	.	.	.	.	/	.	/
COc1ccc(C#Cc2ccc3c(c2)O[C@H](CN(C)S(=O)(=O)c2ccccc2F)[C@H](C)CN([C@H](C)CO)S3(=O)=O)cc1	/	/	.	/	/	.	/
Cc1nn(-c2cccc(C(F)(F)F)c2)c(Cl)c1/C=N/Nc1cccc(C(=O)O)c1	.	.	.	.	.	.	/
CC(c1ccccc1)N1CC[C@H]2C=CC[C@@H](C(=O)Nc3cccc(Cl)c3)[C@H]2C1=O (stereo partly drawn)	/	/	/	/	/	.	/
COC(=O)C(O)(c1ccc(N(C)C)cc1)C(F)(F)F (stereo not drawn)	.	66.0	.	.	.	.	.
CCC(=NCc1ccccc1)C1=C(O)C(C(=O)OC)C(C)(C)CC1=O (stereo not drawn)	.	.	.	.	.	.	/
O=C(Nc1ccc([N+](=O)[O-])cc1)C(=O)Nc1cccc(C(=O)O)c1	.	88	.	.	.	.	92
O=C(/C=C/c1cccs1)Nc1ccc(Br)cn1	.	60.9	.	.	53.3	.	84.4
Cc1cc(-c2ccccc2)nc2oc(C(=O)NN)c(N)c12	.	72.3	.	.	.	.	.
COc1ccc(OC)c2c1C(=O)c1ccccc1C2=O	/	/	.	/	.	.	/
CCOC(=O)C(C)Oc1cccc2c(=O)n(CC(=O)NCc3ccccc3)ccc12 (stereo not drawn)	.	75	.	.	.	.	88
C=CCn1c(Cc2cccs2)nnc1SCC(=O)Nc1ccc(C)cc1	/	/	.	/	/	.	/
Cc1nc(SCC(=O)Nc2nc3ccccc3s2)c(C#N)c(C)c1C	.	93	.	.	.	.	93
Cc1ccc(NC(=S)NNc2ccc([N+](=O)[O-])cc2S(=O)(=O)Nc2ccccc2C(=O)O)cc1C	.	.	.	.	.	.	/
Cc1c(-c2ccccc2)nnn1-c1ccc(F)c(Cl)c1	/	/	.	/	/	.	/
O=C(NCCc1ccccc1Cl)[C@@H]1CCCN1C(=O)[C@@H](NC(=O)N1CCOCC1)c1ccccc1	/	/	.	/	/	.	/
CCN=C1NN=C(c2cc(C)n(Cc3ccco3)c2C)CS1	.	83.4	.	.	.	.	72.2
N=C(N)SCCc1cccc(CCSC(=N)N)c1	.	70.5	.	.	.	.	.
CCCC[C@@H](C)C[C@@H](C)C(=O)N(C)[C@@H](CC(C)C)C(=O)N[C@H](C(=O)N(C)[C@H](C(=O)N1C[C@@H](O)C[C@H]1C(=O)N1C(=O)C=C[C@@H]1C)C(C)C)C(C)OC(C)=O (stereo partly drawn)	.	85	/	.	/	/	96
COC(=O)Cc1[nH]n(-c2nc3ccccc3s2)c(=O)c1C(C)=Nc1ccc(Cl)cc1	.	90.6	.	.	.	.	87.5
O=C(NC1CCCCCCC1)c1cnccn1	.	.	.	.	.	.	/
SMILES	PfHsp40 rescue	PrP UTR inh	CCHFV vOTU inh	Y pestis TopoI	BJeLR lethal	PrPC TRFRET	PrP UTR cherry
Cc1ccc(S(=O)(=O)NCc2ccncc2)cc1	.	.	.	.	.	.	/
C=CS(=O)(=O)N[C@@H](CSSC[C@H](NS(=O)(=O)C=C)C(=O)OC)C(=O)OC	/	/	.	/	/	.	/
Cc1nc(SCC(=O)Nc2nccs2)c(C#N)c(C)c1C	.	71	.	.	/	.	69
COc1cc(C2=NOC(C(=O)NCc3cccs3)C2)cc(OC)c1OC (stereo not drawn)	.	.	.	.	.	.	/
c1cc(-c2nnc3n2N=C(c2ccc4c(c2)OCO4)CS3)ccn1	/	/	.	/	/	.	/
NC(=O)c1cc2c3ccccc3ccn2c1-c1ccccc1	.	71.5	.	.	.	.	90.3
O=S1(=O)c2ccc(Br)cc2OC[C@@H](c2ccccc2)N1Cc1cn(CCC2OCCCO2)nn1	/	/	.	/	/	.	/
COC(=O)c1ccc(CN2C(=O)NC(CC(C)C)C2=O)cc1 (stereo not drawn)	.	81.1	.	.	.	.	.
O=C(NCCc1ccccc1F)c1ccc2c(c1)OCCO2	.	89	.	.	.	.	93
Cc1ccc(-c2noc(CCC(=O)Nc3ccc4c(c3)OCO4)n2)cc1	.	60	.	.	.	.	.
N=c1c2c(n(Cc3ccc(Br)cc3)c3c1CCC3)CCCC2	.	.	.	.	.	.	/
Nc1[nH]c(C(=O)c2ccccc2)c(-c2ccccn2)c1C(=O)c1c[nH]c2ccccc12	/	/	.	/	/	.	/
COC(=O)c1ccc(CN2C(=O)c3ccccc3C2=O)cc1	.	.	.	.	.	.	/
CC(C)Cn1c(N)c(C(=O)COC(=O)c2ccc(Cl)cc2)c(=O)n(C)c1=O	.	.	.	.	.	.	/
CCCOc1ccc2cc(-c3ccccn3)c(=O)oc2c1	.	78	.	.	.	.	57
CCN(CC)C(=O)C1CCCN(c2ccc([N+](=O)[O-])cc2[N+](=O)[O-])C1 (stereo not drawn)	.	70	.	.	.	.	.
COc1cc(NC(=O)c2cccs2)c(C(=O)OCC(=O)c2cc(C)n(-c3ccccc3)c2C)cc1OC	.	70.9	.	.	.	.	73.2
CCc1ccc(-c2cn3nc(C)c(C)nc3n2)cc1	.	85	.	.	.	.	.
Oc1ccccc1-c1n[nH]c(-c2ccccc2O)n1	.	69	.	.	/	.	.
COc1ccc(-n2ncc3c(N(C)C4CCCCC4)ncnc32)cc1	.	78	.	.	.	.	66
CC(=O)O[C@H]1[C@H]2O[C@]23[C@@H]2CC[C@]4(O)C[C@@H](O)CC[C@]4(C)C2CC[C@]3(C)[C@H]1c1ccc(=O)oc1 (stereo partly drawn)	.	94.2	/	.	/	/	91.0
COc1ccc2c(=O)cc(-c3cccnc3)oc2c1OC	.	54	.	.	.	.	.
CCCCNC(=O)C[C@H]1C[C@@]2(C(=O)OC)C(=C[C@H](C(C)(C)C)O[C@@H]2C)N(CCc2ccc(OC)c(OC)c2)C1=O	/	/	.	/	/	.	/
CCCCCCCC(=O)N/N=C/c1ccc([N+](=O)[O-])o1	.	.	.	.	.	.	/
